About 2,900 (47%) of roughly 6,200 compounds were called active. So high a share suggests a set chosen from earlier hits. This is one part of the list. A number with no mark means an inactive call. No stated cut-off is given here; in the data, active means inhibition above about 50%; inactive means the rest.
test: Mycobacterium tuberculosis growth inhibition, primary screen (AID 1259343); conditions: inhibition: at 10 µM, active compounds read high; outcome: 10 uM

| Compound | inhibition |
| --- | --- |
| COc1ccccc1CN(C(=O)Nc1ccccc1Cl)C1CC1 | 78.5% (active) |
| CCc1ccsc1CNC(=O)c1sccc1Br | 24.1% |
| CNC(=O)c1ccc(OCc2cccc(F)c2)cc1 | 78.6% (active) |
| CC1(C)C2CCC1(C)C(Nc1ncnc3sccc13)C2 (centres undefined) | 41.4% |
| Cc1nn2c(NCCOCCO)cc(C(C)(C)C)nc2c1-c1ccccc1Cl | 19.6% |
| CC(=O)N[C@H]1CCN(CC(=O)Nc2ccc(Cl)c(C)c2)C1 | 33.5% |
| CC1CCc2c(sc3nc(-c4ccc(N(C)C)cc4)nc(N4CCNCC4)c23)C1 (centres undefined) | 94.9% (active) |
| CSc1ccccc1NC(CNS(=O)(=O)c1ccccc1)c1ccccc1 (centres undefined) | -10.3% |
| CC(C)(C)c1cc2nc(C(=O)O)cc(-c3cccc(C(F)(F)F)c3)n2n1 | 43.3% |
| CCOc1ccc(N=C(Nc2ccc(OCC)cc2)SC)cc1 | -1.39% |
| CC(C)c1nc(CN(C)Cc2ccc3ccccc3n2)cs1 | 2.62% |
| Cn1cnc([N+](=O)[O-])c1Sc1ncnc2nc[nH]c12 | 56.7% (active) |
| N#Cc1cccc(S(=O)(=O)Oc2ccccc2)c1 | 68.3% (active) |
| COc1cccc(CN2N=NC3C(=O)N(c4ccc(OC)c(Cl)c4)C(=O)C32)c1 (centres undefined) | 102% (active) |
| Cc1oc(-c2ccc3ccccc3c2)nc1CN1CCN(C(=O)c2ccco2)CC1 | 78.8% (active) |
| COc1cccc(-c2ccc(NC(=O)C3CCCN(Cc4cccc(O)c4)C3)cc2)c1 (centres undefined) | 70.1% (active) |
| COc1ccc(CC(=O)N(CC(=O)N2CCc3sccc3C2c2ccc(Cl)cc2Cl)Cc2ccc(F)cc2)cc1 (centres undefined) | 3.26% |
| Cc1cc(NC(=O)c2cccn(Cc3ccc(Cl)cc3)c2=O)c2ccccc2n1 | 20.7% |
| O=[N+]([O-])c1ccc(CON=Cc2ccc(OC(F)F)cc2)cc1 | 55.5% (active) |
| C=CCN=c1scc(-c2ccc(C)cc2)n1N=Cc1ccc(F)cc1 | -4.92% |
| Cc1noc(-c2cccs2)c1C(=O)NCCOc1ccccc1 | -3.83% |
| Cc1cc(C(C)(C)C)cc(C)c1CCNS(=O)(=O)N(C)C | 27.1% |

| Compound | inhibition |
| --- | --- |
| O=C(Nc1cccc(Cl)c1Cl)C1COc2ccccc2O1 (centres undefined) | -20.1% |
| COc1cc(Oc2ccccc2)ccc1N | 23.5% |
| O=C1CCC2(CCCO2)CCN1Cc1ccc(C(F)(F)F)nc1 (centres undefined) | -2.37% |
| Cc1ccc2c(CC(=O)NC(C)C3CC4CCC3C4)coc2c1 (centres undefined) | 12.9% |
| Cc1cccc(N2CCN(CCNc3cncc(Cl)n3)CC2)c1 | 86.1% (active) |
| N#Cc1ccc(CNc2ccccc2Br)cc1 | 49.2% |
| Nc1cc([N+](=O)[O-])ccc1NS(=O)(=O)c1ccc(Cl)cc1 | -52.1% |
| CN(CCC(O)c1ccccc1)C(=O)c1ccc(Cl)s1 (centres undefined) | 13.2% |
| COc1ccc(C(=O)C=Cc2cccc(O)c2)cc1F | 87.2% (active) |
| O=S(=O)(NCc1ccc(F)cc1)c1ccc2c(c1)CCCC2 | 89.6% (active) |
| CC12CCC(O)CC1=CCC1C2CCC2(C)C(O)C(=Cc3ccc([N+](=O)[O-])cc3)CC12 (centres undefined) | -53.2% |
| CN1CCC[C@@H]1CCO[C@](C)(c1ccccc1)c1ccc(Cl)cc1 | 37.7% |
| Cc1n[nH]c(C)c1CCCCCOc1cccc(Cl)c1 | 99.2% (active) |
| Cc1nc(-n2nc(C3CC3)cc2NC(=O)c2ccc(F)cc2)[nH]c(=O)c1C | 101% (active) |
| NS(=O)(=O)N1CCC(C(=O)Nc2ccc(-c3ccccc3)cc2F)CC1 | -3.6% |
| CCc1ccc(NC(=O)C(C)n2cc(C(F)(F)F)ccc2=O)cc1 (centres undefined) | 49.6% |
| Cc1ccc2oc(CN3CCN(c4cc(N)nc(N)n4)CC3)c(C)c2c1 | 34.6% |
| CCC1CCc2sc(C(=O)N=c3sccn3C)cc2C1 (centres undefined) | 37.3% |
| O=C(O)c1sc(Br)c(I)c1I | 7.67% |
| CCC1=NOC(c2nc3sc(C(C)(C)C)cc3c(=O)[nH]2)C1 (centres undefined) | 25.8% |
| COc1ccc(NC(=O)c2sc(=O)n(Cc3cccc(F)c3)c2C)cc1 | 60.5% (active) |
| COC(=O)Nc1ccc(OCc2nc(C)c(C)s2)cc1 | 2.64% |

| Compound | inhibition |
| --- | --- |
| CC(=O)N=c1c(Nc2ccc(Cl)cc2)nc(=O)[nH]n1C | 85.5% (active) |
| O=[N+]([O-])c1ccc(CON=Cc2ccc(Cl)cc2Cl)cc1 | -5.39% |
| S=C(NCc1ccco1)N1CCC2CCCCC2C1 (centres undefined) | 86.6% (active) |
| COc1cc(NC(=O)c2ccc3c(c2)NC(=O)CS3)cc(OC)c1 | 62.6% (active) |
| c1ccc(-c2nnc(SCc3nnc(-c4ccco4)o3)o2)cc1 | 69.9% (active) |
| CN(Cc1csc(-c2cccs2)n1)c1ccc(-c2nccn2C)nn1 | 68.3% (active) |
| CCCCCCC(=O)NN=Cc1ccc([N+](=O)[O-])cc1 | 77.5% (active) |
| CCn1cc(CN2CCC(C(=O)Nc3ccc(Oc4ccccc4F)cc3)CC2)cn1 | inactive |
| Cc1ccc(-c2nc(N3CCN(CCO)CC3)ncc2-c2ccccc2C)cc1 | -0.32% |
| O=S(=O)(Nc1ccc(Br)cc1F)c1ccc(Cl)c(C(F)(F)F)c1 | 88.3% (active) |
| Nc1nccnc1C(=O)Nc1ccc(SC2CCCC2)cc1 | 80% (active) |
| COc1ccc(Cl)c(NS(=O)(=O)c2cnc(Cl)n2C)c1 | 25.9% |
| S=C(c1ccc(-c2ccc(Cl)c(Cl)c2)o1)N1CCOCC1 | 19.5% |
| N#Cc1cccc(COC(=O)CC(NC(N)=O)c2cccs2)c1 (centres undefined) | -9.57% |
| CNc1cc(C)nc(NCc2cc(C)cc3c(C)c(C)[nH]c23)n1 | 41.1% |
| CCc1[nH]n(-c2ccc(Cl)c(Cl)c2)c(=O)c1C1=C(N(C)C2CCCCC2)C(=O)N(c2ccccc2F)C1=O | 65.4% (active) |
| CNC(=O)c1ccc(N2CC=C(c3ccc(O)cc3)CC2)nn1 | 91.4% (active) |
| CC(C)c1cc(=O)[nH]c(-n2nc(-c3cccs3)cc2NC(=O)c2cc3ccccc3o2)n1 | 100% (active) |
| O=C(NCCc1cc(Cl)cc(Cl)c1)c1ccc2c(c1)COCO2 | 25.3% |
| Cc1ccc(Sc2ccccc2N2CCNCC2)c(C)c1 | 83.7% (active) |

— PubChem BioAssay AID1259343 (VanderVen Lab, College of Veterinary Medicine, Cornell …, 2017)
